Screens deposited in PubChem by National Center for Advancing Translational Sciences (NCATS).
Rows were chosen to be rich in hits. Some 19% of all compounds tested hit in one or more screens of this group.
IL-1B inflam inh = qHTS for Inhibitors of Inflammasome Signaling: IL-1-beta AlphaLISA Primary Screen; 360,000 compounds, 4.7% hits; activity change, % at 57.5 µM; THP-1 LPS/ATP IL-1B secretion, AlphaLISA, 16 h; hits give low values; in the data active means activity change below about -50%; inconclusive means mostly about -30% to -49%
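THP-1 cells pretreated 1 hr with compounds (up to 57.5 uM final), then stimulated with LPS (250 ng/mL final) plus ATP (1.25 mM final); secreted IL-1B measured by AlphaLISA after 16 hr, decreased signal indicating inhibition.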
HT1080-NT tox = qHTS for induction of synthetic lethality in tumor cells producing 2HG: qHTS for the HT-1080-NT fibrosarcoma cell line | Potency, µM (titrated, usually from 46.1 µM), for the others: at the highest dose activity, negative = less viability, most hits filed as cytotoxic | 360,000 compounds, 1.6% hits | HT-1080-NT fibrosarcoma viability, CellTiter-Glo ATP luminescence, 48 h | AID 686970, 2013;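 further: NT is the 2HG producing partner of a matched IDH1 knockdown line; potency means the concentration at half of the fitted maximal effect; 0% = DMSO-treated cells and -100% = media-only wells without cells; nearly all actives have a fitted effect of over 55% in size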
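A 48-hour cytotoxicity screen used HT-1080-NT cells plated 2 hours before compound delivery. ATP-based CellTiter-Glo luminescence measured viability, normalized to DMSO and no-cell controls.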
TDP1 cell noCPT = qHTS for Inhibitors of human tyrosyl-DNA phosphodiesterase 1 (TDP1): qHTS in cells in absence of CPT. DT40 Tdp1-/- hTDP1 cells, no CPT, ATP luminescence, 48 h. Potency, µM (doses to about 46.2 µM), for inactives: at the highest dose activity change, negative = growth inhibition, actives largely listed as inhibitors. 420,000 compounds, 15% hits. AID 686978, 2013; further: potency means the concentration at half of the fitted maximal effect; nearly all actives have a fitted effect of over 55% in size
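Camptothecin absent (DMSO only). Human TDP1-complemented DT40 knockout cells, 400 cells/well, 37 °C for minimum 48 hr; ATP measured via CellTiter-Glo, 30 min dark incubation, luminescence.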
HT1080 IDH1KD tx = qHTS for induction of synthetic lethality in tumor cells producing 2HG: qHTS for the HT-1080-IDH1KD cell line; HT-1080 IDH1 knockdown viability, ATP luminescence, 48 h; Potency, µM (doses to about 46.1 µM), for the others: at the top dose activity, negative = toxicity, actives largely listed as cytotoxic; 360,000 compounds, 2% hits; AID 686971, 2013;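 further: potency means the concentration at half of the fitted maximal effect; 0% = DMSO wells and -100% = cell-free medium wells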
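% activity derives from luminescence (CellTiter-Glo), normalised to DMSO and no-cell wells. HT-1080-IDH1KD cells, 750/well, had 48 h compound exposure at 37 °C.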
DT40 TDP1 CPT = qHTS for Inhibitors of human tyrosyl-DNA phosphodiesterase 1 (TDP1): qHTS in cells in presence of CPT. Potency, µM (doses to about 46.2 µM), without a hit: at the highest dose activity change, negative = growth inhibition, usual class: inhibitors. AID 686979, 2013. 420,000 compounds, 12% hits. chicken DT40 Tdp1-/-;hTDP1 cells + 20 nM CPT, ATP luminescence, 48 h; further: potency means the concentration at half of the fitted maximal effect; nearly all actives have a fitted effect of over 55% in size
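Cell growth measured by CellTiter-Glo luminescence after a minimum 48 h, 37 C compound exposure with 20 nM CPT in Tdp1-knockout DT40 cells stably expressing hTDP1, seeded 400/well; qHTS titration format.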
Numbers without * were called inactive; i = inactive; ? = inconclusive; / = not tested or not shown; [ ] = remark or other dose. Unless noted, the call rests on the fitted dose curve; in most records, active means well fitted curve in the direction sought with a large enough effect; inconclusive means small, poorly fitted or top-dose-only effect, or another doubt; inactive means no such curve, though single readings can be large; an effect the other way counts as inactive or inconclusive. Unless noted, on the % scale 0 is the no-effect control and ±100 the full control effect.

SMILES | IL-1B inflam inh | HT1080-NT tox | TDP1 cell noCPT | HT1080 IDH1KD tx | DT40 TDP1 CPT
COc1ccc(CC(=O)Nc2nc(C(C)(C)C)cs2)cc1 | -108.0* | -9.9% | -29.4% | -16.8% | -18.6%
CC(OC(=O)c1ccco1)C(=O)NC1CCCC1 (stereo not drawn) | 16.1 | 0.5% | -16.4% | 1.2% | 10.9%
O=C1c2cnc3nc(SCc4cccc(Cl)c4)nn3c2CC2c3ccccc3CCN12 (stereo not drawn) | 19.6 | 7.5% | 20.6µM* | 14.6% | 14.6µM*
CCn1c(NCc2cccc(Cl)c2)nc2ccccc21 | / | / | 23.1µM* | / | ?
Cc1ccc(S(=O)(=O)N2CCN(C(=O)CNC(=O)c3ccc(Cl)cc3)CC2)cc1 | -2.5 | -2.0% | -25.9% | -0.3% | 1.2%
Cc1ccc2nc(Nc3nc(CSc4nnc(C)s4)cc(=O)[nH]3)nc(C)c2c1 | -87.6* | 0.4% | 14.6µM* | 1.5% | ?
O=C(CSC1=NCCS1)Nc1ccc2ccccc2c1 | -27.7 | -7.6% | -7.8% | 24.1% | 1.6%
O=C(NCc1ccccc1)C(c1ccncc1)n1c(=O)c(-c2ccco2)nc2ccccc21 (stereo not drawn) | -6.0 | -4.1% | -26.7% | -1.0% | -24.7%
C=CC[C@@H](CC(=O)N(CCO)Cc1ccccc1)C(=O)N[C@H](COC(=O)[C@@H](CC=C)Cc1ccc(F)cc1)Cc1c[nH]c2ccccc12 | 0.0 | ? | ? | ? | ?
Cc1nn(CCCC(=O)NCCc2ccccc2)c(C)c1[N+](=O)[O-] | -4.7 | ? | ? | 13.9% | 6.0%
COc1ccc(-c2sc3ccc(OC)cc3c2C#CCCO)cc1 | 0.0 | -18.1% | ? | -29.3% | ?
CCC(=O)N1CCc2cc(S(=O)(=O)NCCC(=O)N3CCN(c4ccccn4)CC3)ccc21 | 7.6 | -0.6% | ? | -14.5% | -0.7%
COc1ccc(CCNCC(=O)Nc2ccc(C(=O)N3CCCCC3)cc2)cc1 | -17.9 | -10.6% | ? | -4.7% | ?
CC1(C)C2CCC1(CS(=O)(=O)NCc1ccc(S(N)(=O)=O)cc1)C(=O)C2 (stereo not drawn) | 29.6 | 8.0% | 0.5% | 10.1% | 1.5%
COCCNC(=O)CCc1c(C)nc2c(-c3ccc(F)cc3)c(C)nn2c1C | -23.3 | -1.3% | -23.2% | -8.8% | -12.7%
COc1ccc(Cl)cc1C(=O)Nc1ccc2oc(-c3ccc(C(C)(C)C)cc3)nc2c1 | / | / | ? | / | -27.5%
Cc1ccnn1CC(=O)N/N=C/c1cn[nH]c1-c1ccccc1 | 14.5 | -4.4% | -8.9% | -2.7% | -6.8%
Cc1cccc(/C=C/c2onc(C)c2[N+](=O)[O-])n1 | -96.7* | ? | 2.59µM* | 6.51µM* | 2.59µM*
CCN(c1ccccc1)S(=O)(=O)c1ccc2[nH]cc(C(=O)NC3CCCCC3)c(=O)c2c1 | / | / | 14.6µM* | / | ?
CCCSc1nnc(-c2c[nH]c3ccccc23)n1CC | -17.4 | -3.1% | ? | -21.3% | 14.6µM*
CCOc1ccc(C(C)=O)cc1COc1cccnc1[N+](=O)[O-] | 25.2 | ? | 6.51µM* | ? | 6.51µM*
O=C(NCc1cccnc1)/C(=C\c1ccc(-c2ccc(Cl)c(Cl)c2)o1)S(=O)(=O)c1ccccc1 | -107.2* | ? | 4.61µM* | ? | 4.61µM*
CCCCCC(=O)NNC1CC(=O)N(c2ccccc2)C1=O (stereo not drawn) | 14.1 | 5.9% | -6.1% | 10.8% | 0.3%
C[C@@H]1CN([C@H](C)CO)C(=O)CCCn2cc(nn2)CO[C@H]1CN(C)C(=O)Nc1ccc2c(c1)OCO2 | 18.9 | 11.4% | -28.3% | 9.0% | 13.0%
O=C(NCCCN1CCCC1=O)c1ccc([N+](=O)[O-])s1 | 18.6 | -0.1% | ? | 1.0% | ?
SMILES | IL-1B inflam inh | HT1080-NT tox | TDP1 cell noCPT | HT1080 IDH1KD tx | DT40 TDP1 CPT
COc1ccc(OC)c(-c2csc(NC(=O)C3COc4ccccc4O3)n2)c1 (stereo not drawn) | -12.2 | 1.1% | 16.4µM* | 2.7% | ?
Cc1ccc(N2C(=O)NC(NC(=O)c3ccc(Cl)cc3)(C(F)(F)F)C2=O)cc1 (stereo not drawn) | 2.4 | -1.8% | ? | -15.1% | 1.6%
CS/C(=N\S(=O)(=O)c1cccs1)Nc1ccc(F)c(Cl)c1 | 10.5 | -2.9% | ? | -5.0% | -12.9%
Cc1cc(N/N=C/c2ccccc2Br)nc2ccccc12 | 8.9 | 5.8% | ? | 19.7% | ?
CNc1nn(-c2cccc(Cl)c2)nc1N | -12.5 | -12.7% | 2.06µM* | -12.4% | ?
COc1cccc(C2C=C(c3ccc(C)cc3)Nc3c(C(=O)Nc4ccc(F)cc4)cnn32)c1OC (stereo not drawn) | / | / | 18.4µM* | / | ?
CCn1c2ccccc2c2cc(NC(=O)CSc3nnc(-c4cccc(F)c4)o3)ccc21 | -6.2 | 13µM* | 14.6µM* | ? | 16.4µM*
CCN(C(=O)COC(=O)/C=C/c1c(C)nn(-c2ccccc2)c1C)c1c(N)n(Cc2ccccc2)c(=O)[nH]c1=O | 12.4 | -1.1% | -22.5% | -10.0% | ?
CCCN1C(=O)/C(=C/c2ccco2)SC1=Nc1ccc(OC)cc1 | -13.5 | 2.4% | ? | -0.5% | -23.0%
CN(C)/C=N/c1c(C#N)cnn1-c1ncnc2sc(-c3ccccc3)cc12 | -15.7 | -9.1% | 18.4µM* | -11.4% | 20.6µM*
CN1/C(=C\C=C2/SC(=S)NC2=O)C(C)(C)c2ccccc21 | 27.2 | -4.4% | 5.8µM* | -10.9% | 8.2µM*
Cc1ccc(C)c(Cn2nc(-c3cc(C)ccc3C)ccc2=O)c1 | ? | ? | 20.6µM* | 18.4µM* | ?
CC(=O)NCCNc1ncnc2ccc(-c3c(C)noc3C)cc12 | / | / | -29.5% | / | ?
COc1ccc(CN2CCCC(n3cc(C(=O)N4CCCCC4)nn3)C2)c(OC)c1 (stereo not drawn) | / | / | -6.4% | / | -0.1%[9.04 µM]
O=C(OCc1ccc(Br)cc1)c1cc([N+](=O)[O-])ccc1N1CCOCC1 | 21.9 | ? | 0.461µM* | 2.59µM* | 0.731µM*
Cc1cc(N/N=C/c2ccc(O)c(C)c2O)nc(-c2ccccc2O)n1 | -98.0* | ? | 9.2µM* | ? | 13µM*
COc1ccc(C2C(C#N)=C(N)Oc3cc(O)ccc32)cc1OC (stereo not drawn) | -21.8 | -0.8% | -24.8% | -11.9% | ?
COc1cccc(-c2csc(N3CCN(C(=O)Nc4ccccc4Cl)CC3)n2)c1 | -26.3 | 4.3% | ? | 0.8% | ?
Cc1ccc(S(=O)(=O)c2nnn3c2nc(N2CCCCC2)c2sccc23)cc1 | / | / | -18.3% | / | -4.7%
COc1ccc(Nc2oc(/C=C/c3ccc(OC)c(OC)c3)nc2C#N)cc1 | / | / | -2.8% | / | 18.9%
